The record followed here is PubChem BioAssay (NCATS).

Results filed as inconclusive are left out. Calls of active or inactive are those of the source. Calls follow the shape of the dose curve; as a rule, active = well fitted inhibition curve with a large enough effect; inconclusive = small, poorly fitted or top-dose-only effect; inactive = flat fitted curve, though single readings scatter.

Test in all cases: qHTS profiling for inhibitors of Plasmodium falciparum proliferation (AID 504749); also: nearly all actives have a fitted effect of over 60% in size
What all share (settings): P. falciparum in erythrocytes, SYBR Green DNA, 72 h; series mostly up to 28.7 µM

One experiment deals with CP247. In outline: (§1)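 P. falciparum-infected erythrocytes (0.3% parasitemia, 2.5% hematocrit final) were exposed to compounds for 72 h at 37 C in 5% CO2, then lysed with SYBR Green buffer overnight at room temperature; parasite DNA fluorescence was normalized to artemisinin and DMSO controls.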
The test system of the next experiment is CP250. In outline:
as §1

A further experiment deals with CP252. The method in brief: as §1
The subject of a further experiment is CP256. In outline: as §1
The next experiment relates to CP260. In outline: as §1
Another experiment relates to CP262. In outline: as §1
The next experiment has as its system CP265. The method in brief: as §1
The next experiment concerns CP266. In outline: as §1
In another experiment the test system is CP268. In outline: as §1
The subject of a further experiment is CP269. In outline:
as §1

The next experiment deals with CP305. In outline:
as §1

The test system of a further experiment is CP315. In outline: as §1
The test system of a further experiment is CP325. In outline: as §1
Another experiment deals with CP329. In outline:
as §1

A further experiment relates to CP335. The method in brief: as §1
In the next experiment the test system is DFO2036. The method in brief:
as §1

The subject of a further experiment is CP286. In outline:
as §1

The subject of another experiment is CP291. In outline:
as §1

The next experiment concerns CP297. In outline: as §1
The test system of another experiment is DIV14. The method in brief: as §1
Potency is read from the fitted curve at half-maximal effect.

As to `CCN(CCO)CCCC(C)Nc1ccnc2cc(Cl)ccc12` (configuration not stated), the Potency result with CP247, in the experiment on CP250, with CP252, in the experiment on CP256, in the experiment with CP260 and in the experiment on CP262 was “inactive” each time. The Potency entry in the experiment on CP265, in the experiment with CP266, with CP268, in the experiment with CP269, in the experiment on CP305 and in the experiment with CP315 was “inactive” throughout. For the same molecule, the Potency entry with CP325, in the experiment with CP329, with CP335 and in the experiment with DFO2036 was “inactive” each time.

As for `C[C@H](Cn1cnc2c(N)ncnc21)OCP(=O)(O)O`, the Potency result in the experiment on CP247, in the experiment with CP250, in the experiment on CP252, in the experiment on CP256, with CP262 and in the experiment with CP265 was “inactive” throughout. In addition, the Potency entry in the experiment on CP266, with CP268, in the experiment on CP269, in the experiment on CP286, with CP291 and in the experiment with CP297 was “inactive” throughout. Further, the Potency result in the experiment with CP305, in the experiment on CP315, in the experiment with CP325, in the experiment with CP329, with CP335 and in the experiment with DFO2036 was “inactive” throughout. For the same molecule, the Potency entry in the experiment with DIV14 was “inactive”.

Regarding `CNC[C@H](O)c1ccc(O)c(O)c1`, the Potency entry with CP247, in the experiment with CP250, in the experiment on CP252, in the experiment with CP256, with CP260 and with CP262 was “inactive” in each case. The Potency entry with CP265, with CP266, in the experiment on CP268, with CP269, in the experiment with CP286 and in the experiment with CP291 was “inactive” in each case. The Potency result in the experiment with CP297, in the experiment with CP305, in the experiment with CP315, in the experiment on CP325, in the experiment on CP329 and with DFO2036 was “inactive” throughout. Further, the Potency result with DIV14 is “inactive”.

Turning to `COc1ccc(C2(C#N)CCC(C(=O)O)CC2)cc1OC1CCCC1` (configuration not stated), the Potency result in the experiment with CP247, in the experiment with CP250, with CP252, in the experiment with CP256, in the experiment on CP260 and with CP262 was “inactive” in each case. The Potency entry in the experiment with CP265, in the experiment with CP268, with CP269, with CP286, with CP291 and in the experiment with CP297 was “inactive” throughout. The Potency entry in the experiment on CP305, in the experiment on CP315, with CP325, with CP329, in the experiment with CP335 and with DFO2036 was “inactive” throughout. In the experiment with DIV14, the Potency result is “inactive”.

Take `Clc1ccc(C(Cn2ccnc2)OCc2ccsc2Cl)c(Cl)c1` (configuration not stated): the Potency in the experiment on CP247 was 5.01 µM (active); in the experiment on CP250, 11.2 µM (active); in the experiment on CP252 it was 7.94 µM (active); in the experiment on CP256, 10 µM (active); with CP260 it was 11.2 µM (active); in the experiment with CP262, 13.5 µM (active). The Potency in the experiment on CP265 is 7.94 µM (active); in the experiment on CP268, 12 µM (active); in the experiment on CP269, 6.75 µM (active); in the experiment on CP286 it was 7.08 µM (active); in the experiment on CP291, 12 µM (active); in the experiment with CP297, 3.79 µM (active). Besides, the Potency in the experiment on CP305 is 12 µM (active); in the experiment with CP315, 15.1 µM (active); with CP325 it was 12 µM (active); in the experiment on CP329, 13.5 µM (active); in the experiment on CP335, 4.78 µM (active); in the experiment on DFO2036 it was 3.16 µM (active). For the same molecule, in the experiment on DIV14, the Potency was 1.9 µM (active).

For `CCC1=C(C)CN(C(=O)NCCc2ccc(S(=O)(=O)NC(=O)NC3CCC(C)CC3)cc2)C1=O` (configuration not stated), the Potency entry in the experiment with CP247, in the experiment on CP250, in the experiment with CP252, in the experiment on CP256, with CP260 and in the experiment with CP262 was “inactive” each time. The Potency result with CP265, in the experiment with CP266, in the experiment with CP268, in the experiment on CP269, with CP286 and in the experiment with CP291 was “inactive” in each case. Also, the Potency result in the experiment on CP297, in the experiment on CP305, with CP315, in the experiment with CP325, in the experiment with CP329 and in the experiment on CP335 was “inactive” each time. Further, the Potency result with DFO2036 and in the experiment with DIV14 was “inactive” each time.

On to `O=C(NCCO[N+](=O)[O-])c1cccnc1`, for which the Potency result in the experiment on CP247, with CP250, in the experiment on CP252, in the experiment on CP256, with CP260 and with CP262 was “inactive” each time. Besides, the Potency entry with CP265, in the experiment on CP268, in the experiment with CP269, with CP286, in the experiment with CP291 and with CP297 was “inactive” in each case. The Potency result in the experiment on CP305, in the experiment on CP315, in the experiment on CP325, with CP329, in the experiment with CP335 and in the experiment with DFO2036 was “inactive” in each case. The Potency result with DIV14 was “inactive”.

Turning to `NNc1nncc2ccccc12`, the Potency entry in the experiment with CP252, in the experiment with CP262, in the experiment with CP266, with CP291, in the experiment with CP297 and with CP315 was “inactive” throughout. Also, the Potency entry in the experiment with CP329 is “inactive”. In the experiment with DIV14, the Potency was 6.42 µM (active).

In the case of `O=C1CCc2ccc(OCCCCN3CCN(c4cccc(Cl)c4Cl)CC3)cc2N1`, the Potency result with CP256, in the experiment with CP262, in the experiment on CP265, in the experiment with CP266, with CP268 and in the experiment with CP269 was “inactive” in each case. The Potency entry with CP291, with CP297, in the experiment with CP305, in the experiment on CP315, in the experiment on CP325 and with CP329 was “inactive” in each case. For the same molecule, in the experiment with DIV14, the Potency result is “inactive”. Also, the Potency in the experiment with CP260 is 11.2 µM (active).

As to `CCc1nc(N)nc(N)c1-c1ccc(Cl)cc1`, the Potency entry with CP250, in the experiment on CP256, with CP260, in the experiment on CP262, in the experiment on CP265 and in the experiment with CP266 was “inactive” each time. Also, the Potency entry with CP268, with CP269, in the experiment on CP286, in the experiment on CP291, in the experiment with CP305 and with CP315 was “inactive” throughout. The Potency result in the experiment on CP325 and with DFO2036 was “inactive” throughout.

Regarding `Cc1cc(C2CCCCC2)n(O)c(=O)c1`, the Potency is 3.55 µM (active) with CP252; 5.73 µM (active) in the experiment on CP269; 7.21 µM (active) in the experiment with CP297; 5.73 µM (active) in the experiment with CP305; 2.28 µM (active) in the experiment on CP315; 5.73 µM (active) with CP325.

For the molecule `C[Se]CCC(N)C(=O)O` (configuration not stated), the Potency entry in the experiment with CP247, in the experiment with CP250, with CP252, with CP260, with CP262 and in the experiment on CP265 was “inactive” in each case. The Potency entry with CP266, in the experiment with CP268, in the experiment on CP269, in the experiment on CP286, in the experiment on CP291 and in the experiment on CP305 was “inactive” each time. Besides, the Potency entry in the experiment on CP315, in the experiment on CP325, with CP329, in the experiment on CP335, in the experiment on DFO2036 and in the experiment with DIV14 was “inactive” each time.

For `CN(c1nccc(=O)[nH]1)C1CCN(c2nc3ccccc3n2Cc2ccc(F)cc2)CC1`, the Potency result in the experiment on CP250, with CP252, in the experiment on CP256, in the experiment on CP260, with CP262 and in the experiment on CP265 was “inactive” in each case. The Potency entry in the experiment with CP268, in the experiment with CP286, with CP291, with CP305, in the experiment on CP329 and in the experiment on CP335 was “inactive” throughout. Further, the Potency entry in the experiment with DFO2036 was “inactive”.

Take `O=C(CS(=O)Cc1ccco1)NCC=CCOc1cc(CN2CCCCC2)ccn1` (configuration not stated): the Potency entry in the experiment with CP247, with CP250, with CP252, with CP260, in the experiment with CP262 and with CP265 was “inactive” in each case. The Potency result in the experiment with CP266, with CP268, in the experiment on CP269, in the experiment on CP286, in the experiment with CP291 and in the experiment on CP305 was “inactive” in each case. In addition, the Potency entry in the experiment on CP315, with CP325, with CP329, in the experiment with CP335, with DFO2036 and in the experiment with DIV14 was “inactive” throughout.
